# Data taken from PubChem BioAssay (NCATS).
# Results filed as inconclusive are left out. Unmarked numbers belong to inactive results. Calls of active or inactive are those of the source. Calls come from the whole dose curve; as a rule, active = well fitted activation curve with a large enough effect; inconclusive = small, poorly fitted or top-dose-only effect, or another doubt; inactive = no such curve, though single readings can be large or run the other way.
# Target: Rap guanine nucleotide exchange factor 3 (Homo sapiens) (UniProt O95398)
# Assay: Counterscreen qHTS for agonist of cAMP-regulated guanine nucleotide exchange factor 3 (EPAC1) (AID 1645889); note: nearly all actives have a fitted effect of over 40% in size; for activation: % of control where 0% means no effect
# Conditions: EPAC1 Rap1B-BODIPY-GDP exchange, fluorescence; series mostly up to 154 µM; activation: at the top concentration
# Method in brief: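 Rap1B-BODIPY-GDP 250 nM + GDP 50 uM; cpds 7-pt, final 9.74 nM–152 uM (activator mode) or from 7.32 nM upwards (inhibitor mode); RT; FI 480/540 nm at 5 and 30 min, then ± cAMP, reread.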
# Potency is the fitted concentration of half-maximal effect.
Compound,activation,Potency
CCOc1ccc(CCNC(=O)c2cccc(S(=O)(=O)N3CCCCC3)c2)cc1OCC,-3.49%,
C=CCCCN(Cc1ccccc1)S(=O)(=O)c1ccccc1Br,12.4% [at 30.8 µM],
CCCCCN(C(=O)CCC(=O)OCc1ccc(C(C)C)cc1)c1c(N)n(CCCC)c(=O)[nH]c1=O,-2.35%,
COc1ccc(Br)cc1CNC(=O)c1ccc2nc(C(C)C)oc2c1,21.2%,
Cc1ccc2c(c1)C=CC(C#N)N2C(=O)c1ccccc1 (stereo not given),29.2%,
CC(/C=C1\SC(=S)N(NS(=O)(=O)c2ccccc2)C1=O)=C\c1ccccc1,7.68% [at 30.8 µM],
CC(C)OC(=O)c1c(-c2ccccc2)c(-c2ccccc2)nn(C)c1=O,27.6%,
CCN1C/C(=C/c2ccc(N3CCOCC3)cc2)C(=O)/C(=C/c2ccc(N3CCOCC3)cc2)C1,,39.8 µM (active)
O=C(O)C(c1ccccc1)N1C(=O)/C(=C\c2ccc(-c3ccccc3Cl)o2)SC1=S (stereo not given),14.1%,
Cc1ccc(CN(C(=O)COc2cccc(Cl)c2)c2ccccn2)o1,21.8%,
CC(Sc1ccccc1)C(=O)NNC(=O)c1csc(N2CCOCC2)n1 (stereo not given),28.3% [at 30.8 µM],
NC(=O)c1sc(=S)n2c1[nH]c(=O)c1sccc12,18%,
Cc1ccc(NC(=O)N2CCN(c3nnc(C)c4c(C)n(-c5ccc(Cl)cc5)nc34)CC2)c(C)c1,21.5%,
COc1cc(/C=C2\SC(=S)N(NS(=O)(=O)c3ccc(C)cc3)C2=O)cc(OC)c1OC,-6.13%,
CC1(C)Cc2ccccc2-c2nnc(-c3ccc4ccccc4n3)n21,-1.21%,
